Source: PubChem BioAssay AID2283162 (EPA ToxCast)
Inconclusive results are not listed. Active and inactive are the calls of the source. The calls were made as follows: active = hit-call score of the fitted dose curve at least 0.9, where 1 is the maximum; inconclusive = response in the unintended direction; inactive = score below 0.9.

Molecular target: human Insulin-like Growth Factor 1 Receptor (IGF1R), IGF1R (gene 3480) (UniProt P08069)
Assay: NVS_ENZ_hIGF1R: NovaScreen (NVS) Enzymatic Assay for human Insulin-like Growth Factor 1 Receptor (IGF1R)
Protocol: NVS_ENZ_hIGF1R is a biochemical, single-readout assay that uses extracted gene-proteins in a cell-free assay. Measurements were taken 1 hour after chemical dosing in a 384-well plate.NVS_ENZ_hIGF1R is one of one assay component(s) measured or calculated from the NVS_ENZ_hIGF1R assay. It is designed to make measurements of enzyme activity, a form of enzyme reporter, as detected with fluorescence intensity signals by Fluorescence and electrophoretic mobility shift technology.Data from the assay component NVS_ENZ_hIGF1R was analyzed into 1 assay endpoint. This assay endpoint, NVS_ENZ_hIGF1R, was analyzed in the positive analysis fitting direction relative to DMSO as the negative control and baseline of activity. Using a type of enzyme reporter, loss-of-signal activity can be used to understand changes in the enzymatic activity as they relate to the gene IGF1R. Furthermore, this assay endpoint can be referred to as a primary readout, because this assay has produced multiple assay endpoints where this one serves a enzymatic activity function. To generalize the intended target to other relatable targets, this assay endpoint is annotated to the kinase intended target family, where the subfamily is receptor tyrosine kinase.
Binding assays used specific radioligands (tritiated, iodinated) with non-radioactive competitive displacement ligands in agonist or antagonist protocols (as indicated) and various reference compounds and inhibitors to titrate specific binding to receptors and transporters. Most enzyme assays (CYPs, kinases, phosphatases, proteases, HDACs) used recombinant protein and specific substrates (fluorescence mostly, some colorimetric and radioactive) and inhibitors, followed by a biochemical separation of substrate and product. All assays for the biochemical HTS were initially run in duplicate at a single concentration (10 uM for CYP450 assays and 25 uM for all others). Assay-chemical combinations meeting a pre-defined threshold (e.g., 30% inhibition and other criteria defined below) were then run in singleton concentration-response format with maximum concentration of 20 uM for CYPs and 50 uM for all others. Each assay was run with positive and negative controls, and concurrent controls on every plate. The follow-up (secondary) screen tested active chemical-pairs in concentration series, as well as a few additional assays not tested in the primary screen, some selected negative inactives, and several cases re-run in the concentration series for confirmatory purposes.

Chain of human Insulin-like Growth Factor 1 Receptor (IGF1R), IGF1R (gene 3480) (P08069 whole entry, looked up): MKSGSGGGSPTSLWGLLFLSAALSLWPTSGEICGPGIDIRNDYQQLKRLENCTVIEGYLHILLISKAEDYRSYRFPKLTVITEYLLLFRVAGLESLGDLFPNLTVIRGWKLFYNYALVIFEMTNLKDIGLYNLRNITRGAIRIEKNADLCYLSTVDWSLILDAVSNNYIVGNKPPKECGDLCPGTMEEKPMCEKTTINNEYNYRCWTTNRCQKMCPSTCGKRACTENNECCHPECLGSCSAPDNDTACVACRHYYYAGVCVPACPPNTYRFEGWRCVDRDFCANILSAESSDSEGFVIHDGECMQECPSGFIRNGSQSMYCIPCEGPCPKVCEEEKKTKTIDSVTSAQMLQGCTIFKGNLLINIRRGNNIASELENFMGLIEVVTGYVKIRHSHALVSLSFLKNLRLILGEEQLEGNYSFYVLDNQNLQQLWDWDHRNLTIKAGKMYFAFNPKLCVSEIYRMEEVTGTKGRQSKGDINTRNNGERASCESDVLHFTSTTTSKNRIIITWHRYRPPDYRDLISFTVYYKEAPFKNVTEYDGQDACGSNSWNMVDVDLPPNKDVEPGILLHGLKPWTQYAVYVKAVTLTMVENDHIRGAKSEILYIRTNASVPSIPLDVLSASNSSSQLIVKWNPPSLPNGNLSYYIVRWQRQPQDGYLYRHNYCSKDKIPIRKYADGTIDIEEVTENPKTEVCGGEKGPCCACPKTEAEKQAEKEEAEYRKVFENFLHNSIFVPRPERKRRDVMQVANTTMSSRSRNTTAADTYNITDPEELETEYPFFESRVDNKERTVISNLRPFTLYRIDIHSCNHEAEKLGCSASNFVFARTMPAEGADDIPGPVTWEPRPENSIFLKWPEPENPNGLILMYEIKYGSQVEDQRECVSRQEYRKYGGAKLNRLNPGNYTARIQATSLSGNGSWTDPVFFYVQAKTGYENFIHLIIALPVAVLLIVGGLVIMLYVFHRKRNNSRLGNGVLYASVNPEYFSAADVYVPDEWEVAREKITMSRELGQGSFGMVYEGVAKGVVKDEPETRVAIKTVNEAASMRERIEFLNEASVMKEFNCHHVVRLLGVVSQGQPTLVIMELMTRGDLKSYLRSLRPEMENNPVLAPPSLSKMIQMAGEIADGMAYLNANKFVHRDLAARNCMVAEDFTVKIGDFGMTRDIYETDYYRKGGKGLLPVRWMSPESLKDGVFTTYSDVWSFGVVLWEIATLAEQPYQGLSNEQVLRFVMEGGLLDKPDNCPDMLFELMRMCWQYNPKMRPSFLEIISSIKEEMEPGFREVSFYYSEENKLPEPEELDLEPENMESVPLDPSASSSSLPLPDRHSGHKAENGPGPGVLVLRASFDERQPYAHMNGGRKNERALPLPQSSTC

Compound | outcome | AC50
CC(C)C(=O)OCC(C)(C)C(OC(=O)C(C)C)C(C)C (stereo unspecified) | inactive | 
O=C(N[C@H]1CN2CCC1CC2)c1ccc2c(c1)OCCO2 | inactive | 
CC(C)(C)c1cc(O)ccc1O | inactive | 
CCC1(c2ccccc2)C(=O)N=C(O)NC1=O (stereo unspecified) | inactive | 
CN(C)[C@@H]1C(=O)C(C(N)=O)=C(O)[C@@]2(O)C(=O)C3=C(O)c4c(O)cccc4[C@@](C)(O)[C@H]3[C@H](O)[C@@H]12 |  | 39.4 µM (active)
Clc1cccc(Cl)c1 | inactive | 
